Source: PubChem BioAssay
In the library only some 3% were active in any assay of this set; here they are far more common.
SKKanGAS inh: inhibitors of SKKanGAS S. pyogenes growth in kanamycin (SK-promoter or general growth effect). BacTiter-Glo, 6 h. inhibition, % at 7.5 µM. hit rate 1.3% among 300,000. AID 1662;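 active means mean replicate score, as percent of positive control median, at least 50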;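 further: strain carries kanamycin resistance gene driven by streptokinase promoter and grows in 40 µg/ml kanamycin; loss of luminescence reflects streptokinase promoter inhibition or plain growth inhibition; 0% = median of DMSO wells and 100% = positive control at its reference dose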
aSyn 5UTR inh: MLPCN primary screen, SNCA 5' untranslated region | alpha-synuclein 5'UTR reporter, inhibitor activity | inhibition, % (tested at 7.5 µM) | hit rate 0.82% among 300,000 | AID 1813; in the data active means inhibition above about 60%;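 further: H4 neuroglioblastoma cells stably carrying SNCA 5'UTR luciferase fusion; 0% = DMSO wells and 100% = positive control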
CSC inhib: cancer stem cell inhibition | AID 2717 | hit rate 1.1% among 300,000 | cancer stem cell-like cells viability, luminescence | inhibition, % at 7.5 µM; in the data active means inhibition above about 75%; tested in HMLE shEcad cells
IEC-6 cytotox: IEC-6 cytotoxicity, counter-screen for KLF5 inhibitors. luminescence viability. inhibition, % at 5 µM. hit rate 0.78% among 290,000. AID 1825; in the data active means inhibition above about 22%;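 further: 0% = plate median of test compound wells and 100% = cytotoxic reference compound wells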
KLF5 inhibitor: suppresses KLF5 promoter-driven expression. DLD-1 KLF5 promoter-luciferase reporter, luminescence. inhibition, % at 5 µM. hit rate 0.23% among 290,000;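 active means inhibition above a per-plate limit of that plate's mean compound inhibition plus 3 SD, cut at about 60% in these data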;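 further: 0% = DMSO wells and 100% = LY294002 at 200 µM; higher means less KLF5 promoter-driven luciferase light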
The depositor's hits bear a star; ? = inconclusive; . = no result given.

SMILES	SKKanGAS inh	aSyn 5UTR inh	CSC inhib	IEC-6 cytotox	KLF5 inhibitor
Cc1ccc(NC(=O)c2cc(Cl)nc3ccccc23)cc1	2	-30	35	4	-10
Cc1ccc(C(=O)OCN2C(=O)c3ccccc3C2=O)o1	-6	6	19	.	.
COCc1cc(CNC(=O)C2CCC(=O)N(Cc3ccccc3F)C2)[nH]n1 (stereo not given)	7	-11	2	2	-13
O=[N+]([O-])c1ccccc1/C=N/Nc1nccnc1Cl	10	-184	-10	4	-22
Nc1c(C(=O)c2ccc(Cl)cc2)sc2nsc(SCCN3CCOCC3)c12	29	-28	26	-4	-12
O=C1c2ccccc2C(=O)c2c(Nc3ccc(CCO)cc3)ccc(O)c21	83*	10	88*	7	-28
Cc1ccc(C)c(-c2nc3cc(N)ccc3o2)c1	9	63*	22	3	-63
O=C(NCCN1CCCCC1)c1cc(Cl)ccc1Cl	1	-1	-4	5	-13
COc1ccc(/C=N\NC(=O)c2cccc(F)c2)cc1COc1ccccc1	6	88*	60	.	.
Cc1cccc2sc(NC(=O)c3ccc(NS(=O)(=O)c4cccs4)cc3)nc12	79*	-1	60	-2	7
COc1ccc(NC(=O)c2ccc3c(c2)NC(=O)CS3)cc1S(=O)(=O)Nc1ccc(Br)cc1	?	12	80*	18	-6
CC(C)(C)c1csc(NC(=O)c2cccnc2)n1	-5	-51	-8	-2	-50
CCCn1c2ccccc2c2nnc(SCCN3CCOCC3)nc21	0	24	-6	-5	-13
COc1cc(/C=N/Nc2nc3ccccc3s2)cc([N+](=O)[O-])c1O	54*	-100	-1	4	4
COc1ccc(CNC(=O)C(c2ccc(C)o2)N(Cc2cccs2)C(=O)Cc2cccs2)cc1 (stereo not given)	4	-2	-1	-3	-8
CCOC(=O)C1=C(C)NC(=S)NC1/C=C/c1ccccc1 (stereo not given)	6	10	-9	21	-17
CCC(Oc1ccccc1)C(=O)Nc1ccccc1N1CCCCC1 (stereo not given)	61*	19	24	5	-5
Cc1c(C)c2cc(Cl)c(OCC(=O)NC3CC(C)(C)NC(C)(C)C3)cc2oc1=O	-2	1	-10	-2	0
Cc1ccc(/C=C/C(=O)c2ccccc2O)cc1	13	-121	11	5	-12
Cc1cc(-c2nnc3n2N=C(c2ccc(-c4ccccc4)cc2)CS3)n[nH]1	47	-18	7	-3	-15
CC1(C)Cc2c(cnn2-c2ccccc2)C(NC(=O)CCCN2CCCC2=O)C1 (stereo not given)	61*	1	-5	3	-32
CN(C)CCCN(C(=O)c1ccc(S(=O)(=O)N2CCc3ccccc3C2)cc1)c1nc2ccc(F)cc2s1	18	99*	91*	2	-21
CCCNC(=O)c1ccc2c(=O)c(O)c(-c3ccc(OC)cc3)[nH]c2c1	8	88*	29	.	.
Cc1cc(C)c2nc(NNC(=O)c3ccc(S(=O)(=O)N4CCc5ccccc5C4)cc3)sc2c1	78*	75*	104*	-2	26
Cc1ccc(C(=O)/C=C/c2ccccc2[N+](=O)[O-])cc1	-5	-173	9	7	-30
SMILES	SKKanGAS inh	aSyn 5UTR inh	CSC inhib	IEC-6 cytotox	KLF5 inhibitor
O=C(c1ccc2c3n(nc2c1)-c1ccccc1CO3)N1CCCCC1	51*	-10	?	.	.
O=C(CSc1ccc(-c2ccccn2)nn1)c1ccc(F)cc1	-6	-47	-3	0	-37
CC(=O)Nc1ccc(SCC(=O)c2cc(C)ccc2C)cc1	-7	-4	10	8	-23
COc1ccc(-n2cc(-c3ccccc3)c3c(N4CCOCC4)ncnc32)cc1	11	36	102*	-9	-3
CC1(C)N=C(N)NC(Nc2ccccc2)=N1	64*	5	-15	5	5
CCCCC1CCC(c2nc(-c3ccccn3)no2)CC1 (stereo not given)	61*	97*	-6	-4	-16
O=C(N/N=C/c1ccccc1)c1n[nH]c2c1CCCC2	-3	-88	21	6	-81
O=C(Nc1ccc2c(c1)OCO2)c1ccc(COc2ccc3c(c2)CCC3)o1	10	-76	86*	3	-55
CC(C)(O)c1[nH]c2cc(C(F)(F)F)ccc2c1C(C)(C)O	-5	-51	44	6	-22
C/C(=N/NC(=O)c1ccc(-c2ccccc2)cc1)c1cc(O)cc(O)c1	.	.	96*	4	-39
COc1ccc(CCNC(=O)c2c(O)c3c([nH]c2=O)CCCC3)cc1OC	.	.	.	3	-25
COc1cc(Cl)c(NS(=O)(=O)c2ccc(-c3ccc(=O)[nH]n3)o2)c(OC)c1	4	-21	-9	-3	-25
